tim23-1 inh: inhibits growth of tim23-1 mutant yeast; S. cerevisiae tim23-1 growth, BacTiter-Glo luminescence, 24 h; 1.3% of 330,000 active; AID 463212; inhibition, % at 20 µM;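 active = growth inhibition of the mutant yeast at or above 50%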;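 also: temperature-sensitive mutant grown at 25 °C; plate controls were DMSO-treated mutant yeast for no effect and medium wells lacking yeast for full effect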
PfHsp90 yeast 2: growth inhibition of yeast expressing Plasmodium Hsp90; AID 504621; 0.32% of 310,000 active; inhibition, % at 9.4 µM; S. cerevisiae expressing PfHsp90, BacTiter-Glo ATP, 48 h; yeast lacking PDR1 and PDR3 efflux regulators;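 active = every replicate shows inhibition above about 80%, whatever the replicate mean, limit read from the data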;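 also: 0% = DMSO neutral controls and 100% = 20 µM radicicol positive controls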
tim10-1 inh: inhibits growth of tim10-1 mutant yeast | AID 463190 | inhibition, % at 20 µM | S. cerevisiae tim10-1 ts strain growth, BacTiter-Glo, 24 h | 2.2% of 330,000 active;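 active = inhibition of at least 40%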;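 also: mutant grown at 25 °C; 0% = DMSO wells with yeast and 100% = wells holding no yeast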
TIM10 inh: inhibits growth of TIM10 yeast strain; S. cerevisiae TIM10 strain growth, BacTiter-Glo luminescence, 24 h; inhibition, % at 10 µM; AID 463195; 1.4% of 330,000 active;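 active = inhibition of 40% or more at the single tested concentration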;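 also: wild-type TIM10 isogenic control strain grown at permissive 25 °C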
SKKanGAS inh: blocks kanamycin growth of S. pyogenes SKKanGAS strain; 1.3% of 300,000 active; BacTiter-Glo, 6 h; inhibition, % at 7.5 µM; AID 1662;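 active = mean replicate score, as percent of positive control median, at least 50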;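 also: strain carries kanamycin resistance gene driven by streptokinase promoter and grows in 40 µg/ml kanamycin; loss of luminescence reflects streptokinase promoter inhibition or plain growth inhibition; 0% = median of DMSO wells and 100% = positive control at its reference dose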
NALP3 yeast inh: blocks the NALP3 inflammasome reconstituted in yeast; AID 2825; Yeast reconstituted NLRP3/ASC/caspase-1, beta-gal luminescence, 24 h; inhibition, % at 10 µM; 0.39% of 330,000 active;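 active = inhibition of 50% or more; inactive = inhibition below 50%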;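 also: plate controls were induced DMSO wells for no effect and uninduced yeast grown without galactose for full effect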
tim10-1 conf: tim10-1 yeast growth inhibition, confirmed | 56% of 7,400 active | S. cerevisiae tim10-1 ts strain growth, BacTiter-Glo, 24 h | shares compounds with tim10-1 inh | inhibition, % at 20 µM;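 active = inhibition of yeast growth at or above a set limit in either of two repeat tests at 20 µM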;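 also: tim10-1 mutant grown at permissive 25 °C to find synthetic lethal compounds; 0% = DMSO yeast wells and 100% = medium wells without yeast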
TIM10 conf: TIM10 yeast growth inhibition, confirmed. shares compounds with TIM10 inh. S. cerevisiae tim10 strain growth, BacTiter-Glo luminescence, 24 h. inhibition, % at 10 µM. 63% of 4,600 active. AID 463215;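 active = inhibition of yeast growth at or above a set limit in either of two replicates at 10 µM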;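 also: this counterscreen used the strain with wild-type TIM10; 0% = yeast with DMSO and 100% = medium wells lacking yeast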
tim23-1 confirm: confirmation of tim23-1 mutant yeast growth inhibitors; S. cerevisiae tim23-1 growth, BacTiter-Glo luminescence, 24 h; 83% of 4,400 active; AID 463218; shares compounds with tim23-1 inh; inhibition, % at 20 µM;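 active = inhibition above about 39% in either of two replicate wells at 20 µM, limit read from the data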;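 also: temperature-sensitive tim23-1 mutant grown at 25 °C; 0% = DMSO wells with yeast and 100% = medium wells without yeast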
Starred values were filed as active, the others as inactive; ? = inconclusive; . = not tested or not shown. A selection: hits, their analogues and other compounds. The true share with any hit is near 4.6%.

SMILES | tim23-1 inh | PfHsp90 yeast 2 | tim10-1 inh | TIM10 inh | SKKanGAS inh | NALP3 yeast inh | tim10-1 conf | TIM10 conf | tim23-1 confirm
Fc1ccc(-c2ccnc(=S)[nH]2)cc1 | 8.6 | 15.4 | 20.1 | 11.3 | 2.3 | -1.1 | . | . | .
Clc1ccc(/C=C/c2nc3ccccc3[nH]2)c(Cl)c1 | 62.1* | . | 41.1* | 49.9* | 43.2 | 11.3 | 41.0* | 32.5* | 75.8*
CC(C)(C)c1ccc(C(=O)NCC(=O)N2CCC3(CC2)NCCc2[nH]cnc23)cc1 | -5.7 | 8.9 | -9.1 | -4.3 | 3.4 | -6.5 | . | . | .
O=[N+]([O-])c1ccc(Nc2c3ccccc3nc3ccccc23)cc1 | 73.4* | -10.5 | 63.3* | 48.6* | 18.3 | 19.2 | 53.6* | 49.6* | 68.2*
O=C1C2C(c3ccccc3)CC=CC2[C@H](c2ccc(C(F)(F)F)cc2)N1Cc1ccccc1 (stereo partly specified) | 65.2* | -13.1 | 66.0* | 74.8* | 25.0 | 11.7 | 52.0* | 44.0* | 66.3*
CC(=O)Cc1nsc(NC(=O)c2ccc(-c3ccccc3Cl)o2)n1 | 51.0* | 66.2 | 48.5* | 25.4 | 14.0 | 10.9 | 43.4* | . | 51.4*
Cc1cccc(OCCN2CSC(=S)N(C)C2)c1 | 59.4* | -26.7 | 41.7* | 25.7 | -0.2 | 49.5 | 14.1 | . | 75.8*
O=Cc1ccc(Sc2nnc(-c3ccccc3)o2)c([N+](=O)[O-])c1 | 55.0* | 9.3 | 47.7* | 42.4* | -6.2 | 23.2 | 35.3* | 18.3 | 58.0*
O=C(NCC1CC1)c1ccc2c3n(nc2c1)-c1ccccc1CO3 | 69.1* | . | 42.2* | 44.6* | 1.1 | 24.5 | 42.3* | 44.3* | 68.9*
Cc1cc(NC(=S)Nc2ccc(C)c(Cl)c2)n[nH]1 | 51.2* | 26.7 | 46.5* | 28.5 | 0.7 | 23.4 | 27.4 | . | 39.0*
CCCC(C(=O)c1ccccc1)n1cncn1 (stereo unspecified) | 4.8 | -25.5 | 6.2 | -5.2 | -2.0 | 16.1 | . | . | .
COc1ccc(CN2CC[C@@H](N3CCOCC3)[C@H](O)C2)cc1F | -2.1 | -13.5 | -15.3 | -10.7 | 0.6 | 20.4 | . | . | .
COc1ccc(/C=C/c2cc(C(F)(F)F)on2)cc1 | 13.3 | -2.9 | -2.5 | 0.5 | -5.0 | 17.4 | . | . | .
CCOC(=O)c1nnn(-c2nonc2N)c1-c1ccc(F)cc1 | 17.6 | -11.6 | 31.5 | 21.4 | 0.7 | -3.1 | . | . | .
O=C(Nc1ccccc1Cl)c1ccc([N+](=O)[O-])o1 | 67.1* | -8.2 | 49.9* | 48.0* | 34.4 | 24.1 | 55.7* | 56.8* | 67.7*
FC(F)(F)c1nnc(Nc2ccc(Cl)cc2)s1 | 19.7 | -14.6 | 26.2 | -8.8 | -1.5 | -10.5 | . | . | .
O=c1[nH][nH]c(-c2ccccc2O)c1C(C[N+](=O)[O-])c1ccc(Br)cc1 (stereo unspecified) | 61.6* | 1.9 | 51.8* | 53.4* | 2.0 | 32.8 | 43.5* | -22.4 | 65.4*
Cc1nnc(SCC(=O)N(C)c2ccccc2)n1Cc1ccccc1 | -4.9 | -8.2 | 4.7 | 18.3 | -4.0 | -5.0 | . | . | .
O=C(COC(=O)c1cc(=O)[nH]c2ccccc12)NCc1ccc(Cl)cc1 | 10.6 | . | 6.7 | 0.3 | . | 9.8 | . | . | .
O=C(Nc1cc(Cl)ccc1-n1cncn1)c1ccc([N+](=O)[O-])o1 | 66.3* | . | 71.7* | 48.1* | ? | 10.3 | 57.7* | 55.8* | 50.0*
Cc1ccc(NCc2nnc(SC(C)C(=O)N/N=C/c3ccc(C)o3)n2-c2ccccc2)cc1 (stereo unspecified) | 12.1 | -8.9 | 17.8 | 12.1 | -2.2 | -7.4 | . | . | .
CCOC(=O)N1CCN(C(=O)CNC(=O)c2ccc(Cl)cc2)CC1 | -20.5 | -14.0 | -5.6 | -16.1 | -3.3 | -3.3 | . | . | .
COc1c(O)c(O)c2oc(-c3ccccc3)cc(=O)c2c1OC | 58.8* | 30.3 | 50.3* | 40.4* | 1.4 | 41.8 | 33.0* | 30.6* | 55.5*
Oc1ccc(/C=N/Nc2ccc(C(F)(F)F)cn2)c(O)c1 | 78.2* | 4.1 | 65.5* | 65.2* | 8.4 | 29.7 | 43.9* | 71.8* | 77.7*
